Shown are actives, neighbours in structure and some others; about 1.4% of the full set was active somewhere.
EBV gp42 inh: inhibitors of Epstein-Barr virus glycoprotein 42; inhibition, % (tested at 21.74 µM); Fluorescence polarization binding assay, mP read-out; 0.42% of 220,000 active; in the data active = inhibition above about 50%
Target sequence (Q1HVG2 whole entry, looked up): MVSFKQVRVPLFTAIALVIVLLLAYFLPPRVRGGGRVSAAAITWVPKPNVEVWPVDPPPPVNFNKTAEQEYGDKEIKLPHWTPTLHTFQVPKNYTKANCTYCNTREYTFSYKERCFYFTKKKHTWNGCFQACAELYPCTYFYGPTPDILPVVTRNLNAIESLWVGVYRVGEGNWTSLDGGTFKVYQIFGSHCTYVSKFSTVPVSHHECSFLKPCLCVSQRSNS
BCLXL inh: inhibitors of human Bcl-xL. Q07817. GST-Bcl-xL / FITC-Bim BH3 peptide fluorescence polarization. inhibition, % at 10.9 µM. 0.7% of 320,000 active;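 active = inhibition above the mean of all tested compounds plus 3 SD, cutoff set per campaign, cut at about 30% in these data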;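 note: inhibitors lower millipolarization by displacing the labeled peptide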
Target sequence (Q07817 whole entry, looked up): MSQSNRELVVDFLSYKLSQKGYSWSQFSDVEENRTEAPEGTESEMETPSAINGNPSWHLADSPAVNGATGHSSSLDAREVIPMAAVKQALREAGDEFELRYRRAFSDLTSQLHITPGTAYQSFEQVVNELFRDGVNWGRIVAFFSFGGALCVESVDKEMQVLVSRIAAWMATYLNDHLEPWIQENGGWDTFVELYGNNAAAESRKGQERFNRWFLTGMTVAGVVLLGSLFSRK
MCL1 BIM primary: MCL1-BIM-BH3 interaction inhibition (human); Q07820; GST-MCL1 / FITC-Bim-BH3 fluorescence polarization; inhibition, % at 10.9 µM; 0.68% of 320,000 active;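 active = inhibition above the mean inhibition of all tested compounds plus 3 SD, set per campaign, cut at about 40% in these data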;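 note: higher means more loss of mP so more displacement of Bim peptide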
GLD-1 TGE inh: GLD-1-TGE RNA interaction inhibition (C. elegans) | AID 2280 | purified GLD-1 + fluorescein TGE RNA, fluorescence polarization | 0.44% of 320,000 active | inhibition, % at 5.96 µM | Q17339;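 active = percent inhibition above a per-plate cutoff, the plate mean of test compounds plus 3 SD, cut at about 30% in these data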
eLon inh: inhibitors of E. coli Lon protease | AID 602123 | 0.42% of 360,000 active | inhibition, % at 7.94 µM | P0A9M0 | purified E. coli Lon protease, fluorescence polarization; in the data active = inhibition above about 13%, passing the limit was not always enough
MEX-5 binding: C. elegans MEX-5 TCR-2 RNA binding activity. MEX-5/FITC-TCR2 RNA binding, fluorescence polarization; active compounds read low. activity score (negative = inhibition of binding), % at 10 µM. Q9XUB2. AID 1832. 0.38% of 300,000 active;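 active = inhibition past about -25% in most replicates, and total fluorescence under double the plate's negative control median, limit read from the data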
E coli Lon conf: E. coli Lon inhibition confirmation | inhibition, % at 7.94 µM | purified E. coli Lon, fluorescence polarization | 31% of 1,400 active | AID 602230 | shares compounds with eLon inh; in the data active = inhibition above about 16%
Each line names hits and unclear results; the compound was inactive in the other large screens (follow-up assays come after a bar, where shown).

Nc1ccc2c3c(cccc13)-c1ccccc1-2	eLon inh 189 (no result: EBV gp42 inh, BCLXL inh, MCL1 BIM primary, GLD-1 TGE inh, MEX-5 binding) | E coli Lon conf active
CCC1(c2ccccc2)NC(=O)N(CC(=O)Nc2cc(Cl)ccc2N2CCOCC2)C1=O (stereo not given)	eLon inh 17.2 (no result: EBV gp42 inh) | E coli Lon conf inactive
CN(C)c1ccc(C(=S)N2CCCCC2)cc1	eLon inh 45.6 | E coli Lon conf inactive
O=C(Nc1cccc(S(=O)(=O)N2CCCCC2)c1)c1ccc2c(=O)n3c(nc2c1)CCCCC3	eLon inh 25.3 | E coli Lon conf inactive
Cc1cc2cc(CNC(=O)Nc3cccc(Cl)c3)ccc2n1C	eLon inh 40.2 | E coli Lon conf 44.8
N#Cc1c(NCCCO)nc(-c2ccccc2)c2c1CCCC2	eLon inh 14 | E coli Lon conf inactive
O=C(NCCS(=O)(=O)N1CCN(c2ccccc2)CC1)c1cccs1	none (no result: EBV gp42 inh)
CC(=O)OCC1=C(C(=O)O)N2C(=O)C(NC(=O)CCn3nc(C)c(Cl)c3C)C2SC1 (stereo not given)	none
Cc1ccc(F)c(S(=O)(=O)NC(=O)C2(C)CCN2C(=O)c2ccccc2)c1 (stereo not given)	none (no result: EBV gp42 inh, BCLXL inh, MCL1 BIM primary, GLD-1 TGE inh, MEX-5 binding)
Nc1nn(S(=O)(=O)c2ccccc2)cc1-c1ccc([N+](=O)[O-])cc1	none
Cc1nc(C(F)(F)F)ccc1C(=O)N1CCC1(C)C(=O)NCc1ccc(Cl)cc1 (stereo not given)	none (no result: EBV gp42 inh, BCLXL inh, MCL1 BIM primary, GLD-1 TGE inh, MEX-5 binding)
Cc1ccc(S(=O)(=O)N2[C@@H](c3ccccc3F)C(C(=O)O)=CC[C@H]2c2ccc3c(c2)OCO3)cc1	none (no result: EBV gp42 inh, MEX-5 binding)
COc1ccc(C2Nc3ccccc3NC3=C2C(=O)CC(C)(C)C3)cc1 (stereo not given)	eLon inh 64 (no result: EBV gp42 inh) | E coli Lon conf inactive
CCn1c(SCC(=O)Nc2ccc(N3CCOCC3)cc2)nnc1-c1ccco1	eLon inh 27 (no result: EBV gp42 inh) | E coli Lon conf inactive
COC(=O)/C(C#N)=C/c1c(N2CCN(c3cccc(Cl)c3)CC2)nc2c(C)cccn2c1=O	none (no result: EBV gp42 inh)
CCOC(=O)C1=C(COC(=O)Cc2c(F)cccc2Cl)NC(=O)NC1C (stereo not given)	eLon inh 23.5 (no result: EBV gp42 inh, MEX-5 binding) | E coli Lon conf inactive
CCCS(=O)(=O)NC(=O)C1(C)CCCN(C(=O)c2cccc(Cl)c2)C1 (stereo not given)	none (no result: EBV gp42 inh, BCLXL inh, MCL1 BIM primary, GLD-1 TGE inh, MEX-5 binding)
Cc1cccc(NC(=O)NCc2ccc3c(c2)cc(C)n3C)c1	eLon inh 30.0 | E coli Lon conf inactive
Cc1cc2cc(CNC(=O)c3ccc(S(=O)(=O)N4CCOCC4)cc3)ccc2n1C	eLon inh 24 | E coli Lon conf inactive
O=C(NCc1ccccc1F)c1ccncc1	none (no result: EBV gp42 inh)
O=C1C=CC(=O)c2c(O)c(N3CCN(CCO)CC3)c(Cl)c(O)c21	eLon inh 172 (no result: EBV gp42 inh, BCLXL inh, MCL1 BIM primary, GLD-1 TGE inh, MEX-5 binding) | E coli Lon conf 96
COc1cc(NC(=O)c2ccc(F)cc2)ccc1NC(=O)c1cc2ccccc2o1	none (no result: EBV gp42 inh)
COC/C=C/C1=CC2=CC(=O)C(C)(OC(=O)c3cnc4ccccc4n3)C(=O)C2=CN1CCCOC(C)C (stereo not given)	none
CC1CCCN(CC(O)CN2CCN(CC(O)CN3CCCC(C)C3)C(C)C2)C1 (stereo not given)	none (no result: EBV gp42 inh, BCLXL inh, MCL1 BIM primary, GLD-1 TGE inh, MEX-5 binding)
CSCCC(NC(=O)COc1ccccc1)C(=O)N1CCN(c2ccccc2O)CC1 (stereo not given)	eLon inh 71 (no result: EBV gp42 inh) | E coli Lon conf inactive
O=C(O)c1csc(-c2ccc(Cl)cc2)n1	eLon inh 16 | E coli Lon conf inactive
O=C(Nc1ccc(Cl)cc1)Nc1ccc(S(=O)(=O)Nc2ncccn2)cc1	eLon inh 65 | E coli Lon conf 48
Cc1cc(NC(=O)CC2(CC(=O)O)CCCC2)n(C)n1	none
O=C(NCCOC(=O)c1ccc(Cl)cc1)c1cccnc1	eLon inh 16 | E coli Lon conf inactive
O=C1C=CC(=O)c2c(O)c(N3CCN(CCOCCO)CC3)c(Br)c(O)c21	eLon inh 126 (no result: EBV gp42 inh, BCLXL inh, MCL1 BIM primary, GLD-1 TGE inh, MEX-5 binding) | E coli Lon conf 114
O=C(NC(=S)NCCC1=CCCCC1)c1cccnc1	none
COc1ccc(-n2cccc2/C=C2\C(=N)N3N=C(C(C)C)SC3=NC2=O)cc1	none
COc1ccccc1-c1ccc2c(c1)C(C)(Cc1ccc(F)c(Cl)c1)C(=O)N2 (stereo not given)	eLon inh 16.0 (no result: EBV gp42 inh, BCLXL inh, MCL1 BIM primary, GLD-1 TGE inh, MEX-5 binding) | E coli Lon conf inactive
N#Cc1ccsc1NC(=O)CSc1nncs1	GLD-1 TGE inh 71, eLon inh 28 (no result: EBV gp42 inh, BCLXL inh, MCL1 BIM primary, MEX-5 binding) | E coli Lon conf 31
CCOC(=O)c1ccccc1NC(=O)Cc1c(C(=O)O)n(C)c2ccccc12	none (no result: EBV gp42 inh)
CCCCC(OC(=O)CN1C(=O)COc2ccccc21)C(=O)NC1CCCCC1 (stereo not given)	none (no result: EBV gp42 inh)

High-throughput results: PubChem BioAssay, several laboratories
